Assay results published in the supplement of paper PMC11732987, “Enantioselective OTUD7B fragment discovery through chemoproteomics screening and high-throughput optimisation” (Communications Chemistry, 2025).

Assays:
Assay in all cases: log2 ratio of Biotin-Ahx-Ub-VS probe labelling (fragment/DMSO); higher = less target engagement (more negative = stronger competition), active = hit call of the paper (q ≤ 0.05, log2 ratio ≤ -1)
Settings in all cases: compound concentration: 200 uM; treatment time: 3 h
USP34 = USP34 (UniProt Q70CQ2)
Chain of USP34 (Q70CQ2 whole entry, the tested form may be a part): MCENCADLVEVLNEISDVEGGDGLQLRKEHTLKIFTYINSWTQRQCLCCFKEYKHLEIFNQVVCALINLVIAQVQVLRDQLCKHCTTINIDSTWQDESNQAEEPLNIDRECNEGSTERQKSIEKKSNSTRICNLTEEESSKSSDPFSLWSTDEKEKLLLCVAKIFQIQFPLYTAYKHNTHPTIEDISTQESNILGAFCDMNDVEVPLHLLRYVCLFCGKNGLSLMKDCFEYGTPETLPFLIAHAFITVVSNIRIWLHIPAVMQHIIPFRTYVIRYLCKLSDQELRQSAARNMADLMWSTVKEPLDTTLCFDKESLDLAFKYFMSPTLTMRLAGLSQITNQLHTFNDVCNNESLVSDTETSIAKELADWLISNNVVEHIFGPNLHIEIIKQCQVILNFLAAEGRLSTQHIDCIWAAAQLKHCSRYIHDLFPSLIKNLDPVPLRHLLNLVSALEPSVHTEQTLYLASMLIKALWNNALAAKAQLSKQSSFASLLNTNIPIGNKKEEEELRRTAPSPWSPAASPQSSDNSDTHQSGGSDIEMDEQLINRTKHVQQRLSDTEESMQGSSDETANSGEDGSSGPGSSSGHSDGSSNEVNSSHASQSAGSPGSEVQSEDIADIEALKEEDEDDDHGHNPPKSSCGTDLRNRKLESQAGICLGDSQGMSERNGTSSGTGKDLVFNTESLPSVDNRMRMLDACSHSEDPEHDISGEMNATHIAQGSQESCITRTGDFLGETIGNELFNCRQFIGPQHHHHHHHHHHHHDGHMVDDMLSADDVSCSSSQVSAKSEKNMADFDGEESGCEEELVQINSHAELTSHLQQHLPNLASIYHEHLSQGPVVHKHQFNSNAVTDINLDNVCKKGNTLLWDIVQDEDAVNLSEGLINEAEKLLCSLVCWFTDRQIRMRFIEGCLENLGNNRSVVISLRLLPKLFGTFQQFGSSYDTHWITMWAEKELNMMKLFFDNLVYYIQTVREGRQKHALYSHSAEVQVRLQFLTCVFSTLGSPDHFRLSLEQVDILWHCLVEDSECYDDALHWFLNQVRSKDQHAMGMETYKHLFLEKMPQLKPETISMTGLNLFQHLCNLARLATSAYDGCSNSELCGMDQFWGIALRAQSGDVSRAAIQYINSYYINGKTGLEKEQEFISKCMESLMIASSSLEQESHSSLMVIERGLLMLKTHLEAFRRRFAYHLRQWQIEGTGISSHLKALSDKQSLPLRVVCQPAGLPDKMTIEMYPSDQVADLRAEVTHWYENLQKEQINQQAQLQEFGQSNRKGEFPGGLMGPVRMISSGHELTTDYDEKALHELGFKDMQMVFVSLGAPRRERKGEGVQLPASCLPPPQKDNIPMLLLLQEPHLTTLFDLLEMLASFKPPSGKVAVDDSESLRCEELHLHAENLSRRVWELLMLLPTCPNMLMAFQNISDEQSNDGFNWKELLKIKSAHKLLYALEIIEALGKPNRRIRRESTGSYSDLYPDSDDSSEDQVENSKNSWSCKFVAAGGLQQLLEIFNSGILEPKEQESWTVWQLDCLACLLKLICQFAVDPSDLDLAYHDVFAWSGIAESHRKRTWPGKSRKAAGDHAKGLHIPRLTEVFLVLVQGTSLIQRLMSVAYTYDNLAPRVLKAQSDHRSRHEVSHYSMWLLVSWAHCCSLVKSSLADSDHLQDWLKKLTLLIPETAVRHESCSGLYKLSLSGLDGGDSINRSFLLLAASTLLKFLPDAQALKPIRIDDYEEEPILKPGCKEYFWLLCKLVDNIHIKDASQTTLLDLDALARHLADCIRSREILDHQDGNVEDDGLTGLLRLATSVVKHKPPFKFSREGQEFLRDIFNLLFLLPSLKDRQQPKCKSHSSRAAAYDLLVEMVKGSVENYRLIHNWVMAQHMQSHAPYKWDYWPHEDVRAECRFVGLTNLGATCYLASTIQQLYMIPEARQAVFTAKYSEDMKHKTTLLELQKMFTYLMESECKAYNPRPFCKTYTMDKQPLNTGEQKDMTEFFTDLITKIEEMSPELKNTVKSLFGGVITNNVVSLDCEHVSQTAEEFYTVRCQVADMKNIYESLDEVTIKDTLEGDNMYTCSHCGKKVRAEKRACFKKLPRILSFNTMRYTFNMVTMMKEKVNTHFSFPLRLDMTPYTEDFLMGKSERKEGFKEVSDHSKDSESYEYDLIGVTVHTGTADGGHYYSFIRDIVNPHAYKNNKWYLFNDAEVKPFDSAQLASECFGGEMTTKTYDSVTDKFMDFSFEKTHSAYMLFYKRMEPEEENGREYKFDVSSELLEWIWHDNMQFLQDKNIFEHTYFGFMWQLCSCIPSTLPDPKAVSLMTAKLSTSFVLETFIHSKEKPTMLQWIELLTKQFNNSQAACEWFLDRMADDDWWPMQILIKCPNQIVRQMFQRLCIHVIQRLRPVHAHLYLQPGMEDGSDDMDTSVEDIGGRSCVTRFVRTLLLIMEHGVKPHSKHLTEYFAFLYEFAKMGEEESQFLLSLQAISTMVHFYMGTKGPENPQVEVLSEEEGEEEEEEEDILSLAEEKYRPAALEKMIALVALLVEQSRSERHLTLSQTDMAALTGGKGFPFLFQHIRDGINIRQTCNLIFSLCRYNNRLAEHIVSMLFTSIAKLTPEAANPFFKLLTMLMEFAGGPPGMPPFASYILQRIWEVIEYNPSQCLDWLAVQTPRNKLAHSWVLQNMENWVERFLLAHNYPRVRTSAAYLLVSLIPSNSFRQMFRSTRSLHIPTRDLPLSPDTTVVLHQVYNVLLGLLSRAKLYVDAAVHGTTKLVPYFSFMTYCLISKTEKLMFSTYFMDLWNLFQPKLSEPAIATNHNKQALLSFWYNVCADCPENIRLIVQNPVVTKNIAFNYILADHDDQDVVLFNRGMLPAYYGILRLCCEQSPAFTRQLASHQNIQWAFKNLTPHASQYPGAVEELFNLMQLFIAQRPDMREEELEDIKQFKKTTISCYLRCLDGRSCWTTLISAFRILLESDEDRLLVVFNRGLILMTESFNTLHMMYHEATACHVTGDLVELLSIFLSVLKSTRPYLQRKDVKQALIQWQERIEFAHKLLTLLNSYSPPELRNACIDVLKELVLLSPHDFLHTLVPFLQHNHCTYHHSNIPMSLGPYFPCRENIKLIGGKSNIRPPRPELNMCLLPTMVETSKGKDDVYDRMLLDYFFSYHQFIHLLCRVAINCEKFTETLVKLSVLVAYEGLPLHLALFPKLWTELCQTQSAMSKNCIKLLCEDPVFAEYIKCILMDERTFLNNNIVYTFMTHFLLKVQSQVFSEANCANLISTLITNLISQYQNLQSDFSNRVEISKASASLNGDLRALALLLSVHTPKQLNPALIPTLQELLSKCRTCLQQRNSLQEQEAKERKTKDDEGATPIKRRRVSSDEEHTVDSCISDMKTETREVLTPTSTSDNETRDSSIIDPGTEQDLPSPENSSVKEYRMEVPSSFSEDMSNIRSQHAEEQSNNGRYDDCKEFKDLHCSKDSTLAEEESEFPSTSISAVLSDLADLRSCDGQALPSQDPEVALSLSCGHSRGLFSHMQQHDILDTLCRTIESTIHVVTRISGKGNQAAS
Summary of the method: (§1)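 Labelling with Biotin-Ahx-Ub-VS (0.5 µM final, 1 h) followed a 3 h triplicate treatment of HEK293T lysate (495 µg per sample, Tris/CHAPS/IGEPAL buffer with protease inhibitors) with fragment at 200 µM or vehicle. Labelled DUBs were NeutrAvidin-enriched, digested with LysC and trypsin, and run by diaPASEF LC-MS/MS. The values, average log2 fragment/vehicle ratios by unpaired t-test, come from global-median-normalised Spectronaut label-free quantities. Proteins with ≥2 unique peptides were used.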

USP36 = molecular target: T1, USP36 (UniProt Q9P275)
T1 sequence (whole entry): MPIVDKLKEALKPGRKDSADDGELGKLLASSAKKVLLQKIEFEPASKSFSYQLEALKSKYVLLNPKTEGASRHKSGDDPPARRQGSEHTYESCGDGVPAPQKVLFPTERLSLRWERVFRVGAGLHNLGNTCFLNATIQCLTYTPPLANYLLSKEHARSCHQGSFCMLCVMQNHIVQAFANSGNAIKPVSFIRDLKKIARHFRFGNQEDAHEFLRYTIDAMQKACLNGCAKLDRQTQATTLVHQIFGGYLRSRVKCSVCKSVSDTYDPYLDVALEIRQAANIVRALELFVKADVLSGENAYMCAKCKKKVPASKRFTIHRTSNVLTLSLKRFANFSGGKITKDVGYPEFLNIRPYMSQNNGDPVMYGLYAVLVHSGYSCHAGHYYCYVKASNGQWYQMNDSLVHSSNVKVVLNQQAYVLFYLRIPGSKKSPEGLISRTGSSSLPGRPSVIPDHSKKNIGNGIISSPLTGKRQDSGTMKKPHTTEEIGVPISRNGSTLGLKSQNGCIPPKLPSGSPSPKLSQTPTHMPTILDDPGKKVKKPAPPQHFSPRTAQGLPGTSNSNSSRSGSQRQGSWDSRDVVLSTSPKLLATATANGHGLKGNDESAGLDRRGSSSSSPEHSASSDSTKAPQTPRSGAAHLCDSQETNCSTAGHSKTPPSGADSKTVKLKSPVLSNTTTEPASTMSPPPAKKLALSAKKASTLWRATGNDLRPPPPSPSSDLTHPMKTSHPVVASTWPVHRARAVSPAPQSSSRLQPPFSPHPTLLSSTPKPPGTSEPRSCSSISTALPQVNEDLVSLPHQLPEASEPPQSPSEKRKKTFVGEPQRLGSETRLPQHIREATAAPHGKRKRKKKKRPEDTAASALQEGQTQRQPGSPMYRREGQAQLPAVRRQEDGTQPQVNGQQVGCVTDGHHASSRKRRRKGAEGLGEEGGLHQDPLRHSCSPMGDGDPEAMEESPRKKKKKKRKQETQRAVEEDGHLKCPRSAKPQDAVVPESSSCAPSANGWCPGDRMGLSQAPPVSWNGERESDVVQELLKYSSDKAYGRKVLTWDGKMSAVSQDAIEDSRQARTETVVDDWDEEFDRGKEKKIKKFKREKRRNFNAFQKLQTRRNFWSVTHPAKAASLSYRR
Summary of the method: as §1

USP38 = molecular target: T2, USP38 (UniProt Q8NB14)
T2 sequence (whole entry): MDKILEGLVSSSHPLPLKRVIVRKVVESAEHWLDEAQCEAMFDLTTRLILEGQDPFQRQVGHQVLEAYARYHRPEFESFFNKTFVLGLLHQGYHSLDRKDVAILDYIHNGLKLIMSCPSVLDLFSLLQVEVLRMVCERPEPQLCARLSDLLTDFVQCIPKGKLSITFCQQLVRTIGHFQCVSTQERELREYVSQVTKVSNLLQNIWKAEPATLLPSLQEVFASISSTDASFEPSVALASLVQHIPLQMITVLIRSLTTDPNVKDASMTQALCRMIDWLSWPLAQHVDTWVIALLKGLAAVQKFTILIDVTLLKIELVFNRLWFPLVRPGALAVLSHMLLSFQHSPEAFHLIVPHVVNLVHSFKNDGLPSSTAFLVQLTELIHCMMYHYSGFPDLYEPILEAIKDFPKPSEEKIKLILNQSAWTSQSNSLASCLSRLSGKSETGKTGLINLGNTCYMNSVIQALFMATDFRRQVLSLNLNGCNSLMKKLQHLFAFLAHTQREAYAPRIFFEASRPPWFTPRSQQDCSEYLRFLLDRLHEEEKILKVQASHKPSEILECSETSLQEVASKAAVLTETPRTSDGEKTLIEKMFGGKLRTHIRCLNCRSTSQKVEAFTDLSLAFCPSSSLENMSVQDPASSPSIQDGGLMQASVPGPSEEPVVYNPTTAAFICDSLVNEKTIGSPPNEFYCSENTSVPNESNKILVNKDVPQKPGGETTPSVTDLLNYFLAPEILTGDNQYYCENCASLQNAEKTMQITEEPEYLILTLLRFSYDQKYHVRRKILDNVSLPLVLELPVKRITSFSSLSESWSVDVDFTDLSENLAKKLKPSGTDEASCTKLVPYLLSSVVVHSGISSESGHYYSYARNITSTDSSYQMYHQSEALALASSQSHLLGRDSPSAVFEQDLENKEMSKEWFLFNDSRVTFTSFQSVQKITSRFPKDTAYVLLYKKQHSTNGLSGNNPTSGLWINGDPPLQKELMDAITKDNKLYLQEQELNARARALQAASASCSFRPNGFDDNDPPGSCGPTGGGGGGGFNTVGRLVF
Summary of the method: as §1

USP39 = molecular target: T3, USP39 (UniProt Q53GS9)
T3 sequence (whole entry): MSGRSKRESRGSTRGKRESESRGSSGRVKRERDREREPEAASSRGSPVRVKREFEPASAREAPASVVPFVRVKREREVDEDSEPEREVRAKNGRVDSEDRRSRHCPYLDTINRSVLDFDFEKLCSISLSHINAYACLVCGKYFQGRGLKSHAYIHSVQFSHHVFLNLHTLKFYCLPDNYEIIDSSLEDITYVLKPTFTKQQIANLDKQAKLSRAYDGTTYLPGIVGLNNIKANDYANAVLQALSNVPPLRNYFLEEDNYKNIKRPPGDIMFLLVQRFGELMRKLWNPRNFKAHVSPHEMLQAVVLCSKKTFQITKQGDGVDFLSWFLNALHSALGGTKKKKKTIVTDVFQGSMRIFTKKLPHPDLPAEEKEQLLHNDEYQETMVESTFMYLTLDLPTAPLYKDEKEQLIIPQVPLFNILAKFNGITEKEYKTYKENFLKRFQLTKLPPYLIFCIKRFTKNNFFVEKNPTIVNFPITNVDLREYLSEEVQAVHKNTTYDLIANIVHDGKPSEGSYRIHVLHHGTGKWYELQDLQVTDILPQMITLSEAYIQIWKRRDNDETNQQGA
Summary of the method: as §1

USP4 = molecular target: T4, USP4 (UniProt Q13107)
T4 sequence (whole entry): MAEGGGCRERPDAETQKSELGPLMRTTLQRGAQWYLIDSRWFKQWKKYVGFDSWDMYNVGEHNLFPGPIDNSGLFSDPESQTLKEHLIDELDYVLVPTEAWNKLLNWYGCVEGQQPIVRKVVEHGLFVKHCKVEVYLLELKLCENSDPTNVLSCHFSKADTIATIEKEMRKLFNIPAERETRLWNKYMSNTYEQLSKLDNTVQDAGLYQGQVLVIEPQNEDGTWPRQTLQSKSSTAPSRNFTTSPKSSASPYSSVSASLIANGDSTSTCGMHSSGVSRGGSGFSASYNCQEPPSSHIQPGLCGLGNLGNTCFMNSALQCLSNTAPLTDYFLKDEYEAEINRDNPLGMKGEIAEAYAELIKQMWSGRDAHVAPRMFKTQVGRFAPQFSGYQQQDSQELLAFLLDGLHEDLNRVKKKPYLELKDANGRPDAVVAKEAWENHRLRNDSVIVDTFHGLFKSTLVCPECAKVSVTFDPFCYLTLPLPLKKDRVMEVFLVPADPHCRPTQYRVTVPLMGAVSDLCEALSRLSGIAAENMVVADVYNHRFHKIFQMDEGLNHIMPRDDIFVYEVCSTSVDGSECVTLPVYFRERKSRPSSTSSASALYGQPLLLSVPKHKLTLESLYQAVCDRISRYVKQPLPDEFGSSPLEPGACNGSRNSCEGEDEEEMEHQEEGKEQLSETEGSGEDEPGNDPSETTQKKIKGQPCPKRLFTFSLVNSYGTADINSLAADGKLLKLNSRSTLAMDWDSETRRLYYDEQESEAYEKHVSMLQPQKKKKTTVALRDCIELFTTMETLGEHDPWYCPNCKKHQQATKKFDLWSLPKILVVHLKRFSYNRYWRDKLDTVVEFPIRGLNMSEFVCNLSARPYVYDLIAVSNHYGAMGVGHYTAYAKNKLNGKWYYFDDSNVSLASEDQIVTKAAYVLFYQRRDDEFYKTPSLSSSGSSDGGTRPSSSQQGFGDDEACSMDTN
Summary of the method: as §1

Measured: log2 ratio of Biotin-Ahx-Ub-VS probe labelling

N#Cc1ccc(CNC(=O)CCl)cc1
inactive: USP34 -0.0142 | USP36 0.0698 | USP38 -0.0952 | USP39 0.191 | USP4 -0.0634
